Assays:
[1] = biological target: Death-associated protein kinase 1 (Homo sapiens) (UniProt P53355); details: at 10 µM
[2] = biological target: Death-associated protein kinase 2 (Homo sapiens) (UniProt Q9UIK4); details: at 1 µM
[3] = biological target: Death-associated protein kinase 2 (Homo sapiens) (UniProt Q9UIK4); details: at 10 µM
[4] = biological target: T1, Serine/threonine-protein kinase DCLK2 (Homo sapiens) (UniProt Q8N568); details: at 10 µM
T1 sequence (whole entry): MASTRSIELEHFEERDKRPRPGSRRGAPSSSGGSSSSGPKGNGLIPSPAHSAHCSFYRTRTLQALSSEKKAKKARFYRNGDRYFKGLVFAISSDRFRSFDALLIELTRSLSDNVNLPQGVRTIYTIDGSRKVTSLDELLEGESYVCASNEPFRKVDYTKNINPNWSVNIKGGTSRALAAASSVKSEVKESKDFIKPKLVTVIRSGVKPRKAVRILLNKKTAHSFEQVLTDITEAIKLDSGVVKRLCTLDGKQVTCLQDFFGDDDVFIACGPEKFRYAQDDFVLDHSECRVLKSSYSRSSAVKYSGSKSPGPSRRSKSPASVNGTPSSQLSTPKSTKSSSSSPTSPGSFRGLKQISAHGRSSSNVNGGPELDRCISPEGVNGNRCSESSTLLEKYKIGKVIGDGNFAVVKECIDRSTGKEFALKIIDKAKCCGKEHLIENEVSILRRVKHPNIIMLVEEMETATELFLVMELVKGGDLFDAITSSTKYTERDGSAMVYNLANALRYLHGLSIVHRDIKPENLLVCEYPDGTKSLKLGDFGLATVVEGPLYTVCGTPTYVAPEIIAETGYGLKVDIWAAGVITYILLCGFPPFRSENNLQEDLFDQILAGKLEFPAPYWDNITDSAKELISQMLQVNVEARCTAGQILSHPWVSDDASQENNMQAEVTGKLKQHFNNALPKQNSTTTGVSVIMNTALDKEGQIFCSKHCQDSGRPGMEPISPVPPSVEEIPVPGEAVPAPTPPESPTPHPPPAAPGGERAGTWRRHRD

[5] = biological target: T2, Myotonin-protein kinase (Homo sapiens) (UniProt Q09013); details: at 1 µM
T2 sequence (whole entry): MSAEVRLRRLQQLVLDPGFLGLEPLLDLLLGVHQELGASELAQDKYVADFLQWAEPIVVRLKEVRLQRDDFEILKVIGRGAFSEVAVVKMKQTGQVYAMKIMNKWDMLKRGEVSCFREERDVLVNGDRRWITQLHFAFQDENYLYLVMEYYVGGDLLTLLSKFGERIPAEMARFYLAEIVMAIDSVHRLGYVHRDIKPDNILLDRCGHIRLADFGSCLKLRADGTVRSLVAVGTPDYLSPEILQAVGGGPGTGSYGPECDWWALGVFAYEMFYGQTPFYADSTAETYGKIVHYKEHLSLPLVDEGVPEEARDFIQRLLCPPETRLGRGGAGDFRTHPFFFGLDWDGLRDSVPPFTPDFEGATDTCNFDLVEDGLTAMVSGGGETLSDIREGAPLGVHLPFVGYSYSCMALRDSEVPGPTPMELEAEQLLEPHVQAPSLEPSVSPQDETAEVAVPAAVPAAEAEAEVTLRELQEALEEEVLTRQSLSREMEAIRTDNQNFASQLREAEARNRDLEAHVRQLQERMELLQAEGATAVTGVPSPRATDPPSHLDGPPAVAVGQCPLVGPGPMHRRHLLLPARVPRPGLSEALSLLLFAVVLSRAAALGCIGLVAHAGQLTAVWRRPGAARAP

[6] = biological target: T2, Myotonin-protein kinase (Homo sapiens); details: at 10 µM
[7] = biological target: T3, Serine/threonine-protein kinase 17A (Homo sapiens) (UniProt Q9UEE5); details: at 1 µM
T3 sequence (whole entry): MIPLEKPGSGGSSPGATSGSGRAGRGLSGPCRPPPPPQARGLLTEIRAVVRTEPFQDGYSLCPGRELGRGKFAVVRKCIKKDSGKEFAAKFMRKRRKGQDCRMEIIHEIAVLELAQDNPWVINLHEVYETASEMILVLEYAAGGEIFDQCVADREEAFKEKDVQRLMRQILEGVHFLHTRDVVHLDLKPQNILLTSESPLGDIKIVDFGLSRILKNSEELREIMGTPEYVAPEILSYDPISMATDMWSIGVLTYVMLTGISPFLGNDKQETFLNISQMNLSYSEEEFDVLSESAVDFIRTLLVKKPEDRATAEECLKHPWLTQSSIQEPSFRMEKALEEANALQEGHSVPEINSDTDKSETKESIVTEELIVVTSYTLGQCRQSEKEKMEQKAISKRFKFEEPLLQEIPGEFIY

[8] = biological target: T3, Serine/threonine-protein kinase 17A (Homo sapiens); details: at 10 µM
[9] = biological target: T4, Dual specificity tyrosine-phosphorylation-regulated kinase 2 (Homo sapiens) (UniProt Q92630); details: at 1 µM
T4 sequence (whole entry): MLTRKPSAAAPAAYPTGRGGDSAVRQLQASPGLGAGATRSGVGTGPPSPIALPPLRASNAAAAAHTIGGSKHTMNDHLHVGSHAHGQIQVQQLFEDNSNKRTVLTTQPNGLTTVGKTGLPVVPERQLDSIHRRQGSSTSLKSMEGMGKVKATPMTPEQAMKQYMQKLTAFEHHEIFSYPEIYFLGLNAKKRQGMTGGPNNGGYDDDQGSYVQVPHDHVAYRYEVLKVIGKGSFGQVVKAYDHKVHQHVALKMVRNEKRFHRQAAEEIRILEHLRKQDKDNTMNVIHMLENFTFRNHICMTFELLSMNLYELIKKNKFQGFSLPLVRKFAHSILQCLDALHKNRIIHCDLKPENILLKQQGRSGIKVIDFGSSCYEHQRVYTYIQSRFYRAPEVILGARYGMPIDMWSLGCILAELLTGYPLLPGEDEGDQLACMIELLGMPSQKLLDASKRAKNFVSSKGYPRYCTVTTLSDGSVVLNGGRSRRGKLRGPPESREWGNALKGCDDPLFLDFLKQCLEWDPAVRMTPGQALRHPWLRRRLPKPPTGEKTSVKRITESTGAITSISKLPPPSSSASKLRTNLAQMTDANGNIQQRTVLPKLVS

[10] = biological target: T4, Dual specificity tyrosine-phosphorylation-regulated kinase 2 (Homo sapiens); details: at 10 µM
[11] = biological target: T5, Ephrin type-A receptor 1 (Homo sapiens) (UniProt P21709); details: at 1 µM
T5 sequence (whole entry): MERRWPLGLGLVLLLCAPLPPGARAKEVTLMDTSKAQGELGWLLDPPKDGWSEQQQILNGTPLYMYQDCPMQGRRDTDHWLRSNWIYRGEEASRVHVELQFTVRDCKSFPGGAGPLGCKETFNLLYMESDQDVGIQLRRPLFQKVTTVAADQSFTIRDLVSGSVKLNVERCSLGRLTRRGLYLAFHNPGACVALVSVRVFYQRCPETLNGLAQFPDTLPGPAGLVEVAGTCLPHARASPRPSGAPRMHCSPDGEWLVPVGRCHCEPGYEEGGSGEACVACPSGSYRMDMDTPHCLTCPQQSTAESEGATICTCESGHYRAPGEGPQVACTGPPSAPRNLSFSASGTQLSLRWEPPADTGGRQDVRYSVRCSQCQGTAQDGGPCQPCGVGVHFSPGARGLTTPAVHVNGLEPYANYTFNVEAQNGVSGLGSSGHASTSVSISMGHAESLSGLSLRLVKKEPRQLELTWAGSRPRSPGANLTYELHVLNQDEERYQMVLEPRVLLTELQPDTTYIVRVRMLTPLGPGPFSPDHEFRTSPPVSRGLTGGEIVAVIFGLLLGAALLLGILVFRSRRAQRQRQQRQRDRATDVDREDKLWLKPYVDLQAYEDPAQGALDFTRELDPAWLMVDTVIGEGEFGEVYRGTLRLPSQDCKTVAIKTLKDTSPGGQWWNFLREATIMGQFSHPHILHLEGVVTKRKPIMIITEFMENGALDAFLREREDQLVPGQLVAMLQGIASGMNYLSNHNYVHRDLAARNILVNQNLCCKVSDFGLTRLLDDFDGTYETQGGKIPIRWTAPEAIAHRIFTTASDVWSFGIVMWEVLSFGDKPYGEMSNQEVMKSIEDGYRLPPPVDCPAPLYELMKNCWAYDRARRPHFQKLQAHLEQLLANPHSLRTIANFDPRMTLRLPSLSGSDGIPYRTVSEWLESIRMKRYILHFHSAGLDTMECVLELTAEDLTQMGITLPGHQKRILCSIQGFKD

[12] = biological target: T5, Ephrin type-A receptor 1 (Homo sapiens); details: at 10 µM
[13] = biological target: Ephrin type-A receptor 2 (Homo sapiens) (UniProt P29317); details: at 1 µM
[14] = biological target: Ephrin type-A receptor 2 (Homo sapiens) (UniProt P29317); details: at 10 µM
[15] = biological target: T6, Ephrin type-A receptor 3 (Homo sapiens) (UniProt P29320); details: at 1 µM
T6 sequence (whole entry): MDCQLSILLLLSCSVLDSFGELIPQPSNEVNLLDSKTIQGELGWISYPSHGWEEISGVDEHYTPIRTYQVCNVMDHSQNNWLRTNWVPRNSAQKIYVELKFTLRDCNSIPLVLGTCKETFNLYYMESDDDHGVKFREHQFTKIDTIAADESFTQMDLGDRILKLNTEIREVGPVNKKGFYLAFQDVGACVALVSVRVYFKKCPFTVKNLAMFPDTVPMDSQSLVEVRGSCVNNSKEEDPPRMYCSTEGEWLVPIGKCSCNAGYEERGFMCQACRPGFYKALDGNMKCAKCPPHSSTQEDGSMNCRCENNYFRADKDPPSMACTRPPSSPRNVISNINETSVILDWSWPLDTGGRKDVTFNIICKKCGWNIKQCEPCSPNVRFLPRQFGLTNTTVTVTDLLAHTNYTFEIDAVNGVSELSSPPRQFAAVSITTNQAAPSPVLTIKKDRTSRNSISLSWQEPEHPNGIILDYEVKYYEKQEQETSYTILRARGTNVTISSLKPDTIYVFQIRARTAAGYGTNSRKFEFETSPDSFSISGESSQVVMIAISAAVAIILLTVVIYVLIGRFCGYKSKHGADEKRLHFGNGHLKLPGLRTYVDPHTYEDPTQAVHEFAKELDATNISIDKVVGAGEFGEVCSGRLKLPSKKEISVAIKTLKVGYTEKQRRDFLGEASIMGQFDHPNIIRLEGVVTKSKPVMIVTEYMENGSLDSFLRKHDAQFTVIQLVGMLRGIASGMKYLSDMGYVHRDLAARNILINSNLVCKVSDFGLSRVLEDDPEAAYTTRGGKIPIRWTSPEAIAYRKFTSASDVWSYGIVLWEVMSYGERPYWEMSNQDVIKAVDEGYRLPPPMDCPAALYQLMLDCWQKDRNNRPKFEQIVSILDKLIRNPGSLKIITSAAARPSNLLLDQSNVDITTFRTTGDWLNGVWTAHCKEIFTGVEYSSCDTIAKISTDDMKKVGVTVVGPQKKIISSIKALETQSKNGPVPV

[16] = biological target: T1, Serine/threonine-protein kinase DCLK2 (Homo sapiens); details: at 1 µM
[17] = biological target: T7, Discoidin domain-containing receptor 2 (Homo sapiens) (UniProt Q16832); details: at 1 µM
T7 sequence (whole entry): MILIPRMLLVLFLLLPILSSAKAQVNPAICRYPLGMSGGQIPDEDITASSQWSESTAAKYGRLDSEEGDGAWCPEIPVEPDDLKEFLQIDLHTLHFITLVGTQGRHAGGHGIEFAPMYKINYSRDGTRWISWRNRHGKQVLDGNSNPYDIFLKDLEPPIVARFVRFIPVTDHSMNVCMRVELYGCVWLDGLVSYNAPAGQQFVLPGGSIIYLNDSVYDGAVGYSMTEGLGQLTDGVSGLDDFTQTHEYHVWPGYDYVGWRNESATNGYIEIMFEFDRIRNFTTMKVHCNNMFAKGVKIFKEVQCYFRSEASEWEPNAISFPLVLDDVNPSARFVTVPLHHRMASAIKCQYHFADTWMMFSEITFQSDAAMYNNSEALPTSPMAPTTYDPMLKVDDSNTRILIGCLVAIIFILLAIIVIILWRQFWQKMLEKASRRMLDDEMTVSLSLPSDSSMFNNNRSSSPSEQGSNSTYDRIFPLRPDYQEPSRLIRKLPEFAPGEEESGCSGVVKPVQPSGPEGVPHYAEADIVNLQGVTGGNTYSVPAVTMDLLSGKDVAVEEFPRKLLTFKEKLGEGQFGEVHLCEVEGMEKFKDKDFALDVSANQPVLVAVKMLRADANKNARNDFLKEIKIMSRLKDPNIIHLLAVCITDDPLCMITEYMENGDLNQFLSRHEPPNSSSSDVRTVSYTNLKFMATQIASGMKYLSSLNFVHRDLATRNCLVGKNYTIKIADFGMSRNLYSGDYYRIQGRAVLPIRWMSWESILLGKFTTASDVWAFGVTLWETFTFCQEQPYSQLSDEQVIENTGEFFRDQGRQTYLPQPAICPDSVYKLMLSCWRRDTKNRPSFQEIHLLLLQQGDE

[18] = biological target: T7, Discoidin domain-containing receptor 2 (Homo sapiens); details: at 10 µM

Sequence of Death-associated protein kinase 1 (Homo sapiens) (P53355 whole entry, looked up): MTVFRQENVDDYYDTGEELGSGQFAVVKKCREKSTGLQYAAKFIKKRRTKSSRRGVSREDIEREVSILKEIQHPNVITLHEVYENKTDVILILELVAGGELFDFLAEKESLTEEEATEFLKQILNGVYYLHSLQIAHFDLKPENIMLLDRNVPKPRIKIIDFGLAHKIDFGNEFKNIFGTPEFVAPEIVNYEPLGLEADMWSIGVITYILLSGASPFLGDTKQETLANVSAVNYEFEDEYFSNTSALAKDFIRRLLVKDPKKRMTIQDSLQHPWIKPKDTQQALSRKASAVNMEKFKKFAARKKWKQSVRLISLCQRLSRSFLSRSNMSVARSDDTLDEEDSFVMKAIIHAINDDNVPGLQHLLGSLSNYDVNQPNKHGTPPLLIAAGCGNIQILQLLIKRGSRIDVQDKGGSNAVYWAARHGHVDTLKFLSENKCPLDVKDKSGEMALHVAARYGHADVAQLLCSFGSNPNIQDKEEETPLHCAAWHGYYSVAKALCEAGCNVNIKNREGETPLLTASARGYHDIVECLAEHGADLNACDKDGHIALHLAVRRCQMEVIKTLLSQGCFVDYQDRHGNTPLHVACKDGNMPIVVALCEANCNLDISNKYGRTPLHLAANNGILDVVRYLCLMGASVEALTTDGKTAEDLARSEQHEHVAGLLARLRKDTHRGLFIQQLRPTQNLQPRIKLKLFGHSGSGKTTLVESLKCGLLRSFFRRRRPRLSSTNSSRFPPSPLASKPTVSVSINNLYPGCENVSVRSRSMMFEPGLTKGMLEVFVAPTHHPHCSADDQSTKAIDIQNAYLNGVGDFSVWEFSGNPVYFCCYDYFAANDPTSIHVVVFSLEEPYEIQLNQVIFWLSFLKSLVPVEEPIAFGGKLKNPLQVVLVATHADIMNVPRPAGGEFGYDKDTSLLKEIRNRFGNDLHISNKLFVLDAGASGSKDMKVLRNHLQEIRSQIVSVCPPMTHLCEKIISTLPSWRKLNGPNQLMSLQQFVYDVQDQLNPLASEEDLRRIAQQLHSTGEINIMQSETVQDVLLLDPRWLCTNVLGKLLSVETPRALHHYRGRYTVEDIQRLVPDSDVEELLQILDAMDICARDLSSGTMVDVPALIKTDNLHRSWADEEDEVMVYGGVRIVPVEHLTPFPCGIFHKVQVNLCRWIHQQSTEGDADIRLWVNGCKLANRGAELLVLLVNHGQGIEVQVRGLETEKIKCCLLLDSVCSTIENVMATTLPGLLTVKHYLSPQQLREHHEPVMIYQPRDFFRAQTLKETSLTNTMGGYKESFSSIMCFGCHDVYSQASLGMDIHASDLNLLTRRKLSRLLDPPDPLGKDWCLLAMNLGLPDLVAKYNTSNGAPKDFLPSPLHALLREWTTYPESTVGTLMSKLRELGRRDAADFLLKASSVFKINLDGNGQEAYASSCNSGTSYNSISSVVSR
Sequence of Death-associated protein kinase 2 (Homo sapiens) (Q9UIK4 whole entry, looked up): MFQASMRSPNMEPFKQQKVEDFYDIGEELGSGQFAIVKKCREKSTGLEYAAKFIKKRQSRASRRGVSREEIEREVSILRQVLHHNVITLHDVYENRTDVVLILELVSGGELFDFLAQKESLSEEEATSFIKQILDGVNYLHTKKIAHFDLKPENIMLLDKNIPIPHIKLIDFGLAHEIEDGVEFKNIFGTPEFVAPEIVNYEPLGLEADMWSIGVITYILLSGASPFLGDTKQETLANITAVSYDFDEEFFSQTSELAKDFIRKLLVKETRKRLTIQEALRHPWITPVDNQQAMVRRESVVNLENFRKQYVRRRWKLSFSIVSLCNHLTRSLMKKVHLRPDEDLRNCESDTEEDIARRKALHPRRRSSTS
Sequence of Ephrin type-A receptor 2 (Homo sapiens) (P29317 whole entry): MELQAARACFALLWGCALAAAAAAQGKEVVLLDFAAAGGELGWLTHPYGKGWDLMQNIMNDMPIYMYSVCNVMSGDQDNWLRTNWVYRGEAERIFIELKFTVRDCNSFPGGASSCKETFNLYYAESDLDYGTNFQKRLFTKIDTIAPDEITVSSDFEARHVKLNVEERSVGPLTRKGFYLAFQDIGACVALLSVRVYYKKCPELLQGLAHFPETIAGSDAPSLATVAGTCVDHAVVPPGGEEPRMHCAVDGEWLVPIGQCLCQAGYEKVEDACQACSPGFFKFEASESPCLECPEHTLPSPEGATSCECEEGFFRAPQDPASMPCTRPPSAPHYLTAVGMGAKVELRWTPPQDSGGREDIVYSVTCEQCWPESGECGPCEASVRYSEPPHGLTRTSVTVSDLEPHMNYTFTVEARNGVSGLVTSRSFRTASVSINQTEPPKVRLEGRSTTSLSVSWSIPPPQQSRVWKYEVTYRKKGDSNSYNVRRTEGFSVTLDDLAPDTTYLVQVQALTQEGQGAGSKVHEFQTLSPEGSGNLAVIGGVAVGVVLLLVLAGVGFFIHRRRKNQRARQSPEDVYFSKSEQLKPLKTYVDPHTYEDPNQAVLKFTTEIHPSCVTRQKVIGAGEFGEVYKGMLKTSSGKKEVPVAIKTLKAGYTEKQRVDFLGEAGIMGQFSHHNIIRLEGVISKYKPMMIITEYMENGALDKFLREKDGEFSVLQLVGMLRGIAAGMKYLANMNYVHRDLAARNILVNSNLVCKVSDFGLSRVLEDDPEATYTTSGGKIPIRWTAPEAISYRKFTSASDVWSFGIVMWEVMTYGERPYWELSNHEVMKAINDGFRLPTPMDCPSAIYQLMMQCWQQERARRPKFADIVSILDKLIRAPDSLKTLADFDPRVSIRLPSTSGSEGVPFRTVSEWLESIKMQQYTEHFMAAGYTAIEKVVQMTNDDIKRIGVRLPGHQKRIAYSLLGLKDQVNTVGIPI

SMILES	residual activity [1]	residual activity [2]	residual activity [3]	residual activity [4]	residual activity [5]	residual activity [6]	residual activity [7]	residual activity [8]	residual activity [9]	residual activity [10]	residual activity [11]	residual activity [12]	residual activity [13]	residual activity [14]	residual activity [15]	residual activity [16]	residual activity [17]	residual activity [18]
O=c1cc(N2CCNCC2)oc2c(-c3ccccc3)cccc12	82%	98%	102%	70%	134%	141%	69%	66%	87%	94%	91%	100%	99%	97%	91%	–	–	–
CC(C)N(CCC(=O)c1ccc2ccccc2c1)Cc1ccccc1	76%	–	–	80%	–	131%	–	–	–	–	75%	85%	–	–	–	80%	–	–
O=C1Nc2ccccc2/C1=C\c1c(Cl)[nH]c2ccccc12	83%	–	–	–	119%	–	83%	85%	–	–	87%	72%	–	–	–	–	–	–
c1ccc(-c2cnc(Nc3ccc(OCCN4CCCC4)cc3)s2)cc1	–	–	–	54%	–	–	31%	4%	–	62%	77%	60%	–	–	104%	108%	100%	48%
O=C(Nc1nc2ccccc2n1CCN1CCOCC1)c1cccc([N+](=O)[O-])c1	73%	–	–	–	–	–	104%	53%	102%	88%	80%	123%	–	–	104%	–	110%	112%

— ChEMBL document CHEMBL2218924, “A broad activity screen in support of a chemogenomic map for kinase signalling research and drug discovery” (Biochem J, 2013)
